Experimental findings from PubChem BioAssay (NCI) are described below.

Test [1] is described as follows: NCI Yeast Anticancer Drug Screen. Data for the rad50 strain (AID 155).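 Note: 0% = growth of vehicle-only cultures of the same strain.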 As to conditions: S. cerevisiae rad50 strain growth inhibition; at 50.0 µM; stronger effect = higher value. In a few lines: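 Compounds were tested on a yeast strain with an engineered DNA damage repair alteration; the reported value is growth inhibition normalised to vehicle treatment.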
The nature of test [2]: NCI Yeast Anticancer Drug Screen. Data for the mec2-1 strain (AID 157). As to conditions: S. cerevisiae mec2-1 strain, at 50.0 µM, stronger effect = higher value. An outline of the steps: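 Strain: mec2-1 (DNA repair/cell cycle alteration). Compound exposure, then growth measured; inhibition expressed relative to vehicle.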
Test [3] in a line: NCI Yeast Anticancer Drug Screen. Data for the sgs1 mgt1 strain (AID 161).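 Note: 0% = growth of cultures given vehicle only.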 As to conditions: S. cerevisiae sgs1 mgt1 strain, at 50.0 µM, stronger effect = higher value. In a few lines: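 Inhibition of yeast growth, normalised to vehicle-treated controls, is reported for a strain bearing genetic alterations in DNA damage repair.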
Test [4] can be described thus: NCI Yeast Anticancer Drug Screen. Data for the bub3 strain (AID 167). As to conditions: S. cerevisiae bub3 mutant strain, at 50.0 µM, stronger effect = higher value. In a few lines: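 Growth of a checkpoint-deficient yeast mutant is measured after compound exposure. Values represent inhibition relative to vehicle.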
The nature of test [5]: NCI Yeast Anticancer Drug Screen. Data for the mlh1 rad18 strain (AID 175). As to conditions: S. cerevisiae mlh1 rad18 strain growth inhibition; at 50.0 µM; stronger effect = higher value. In a few lines: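 Read-out is yeast growth inhibition, calculated against vehicle-only controls. The compound was applied to a strain engineered with DNA damage repair alterations.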
Test [6] is described as follows: NCI Yeast Anticancer Drug Screen. Data for the cln2 rad14 strain (AID 165).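 Note: 0% = growth equal to vehicle treated cultures.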 As to conditions: S. cerevisiae cln2 rad14 strain, at 50.0 µM, stronger effect = higher value. In a few lines: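 Compounds are applied to the cln2 rad14 yeast strain, and growth is then compared with that of vehicle-treated cultures to give inhibition.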

This is part of a sample that, as a whole, favours compounds with a hit. Of some 79,000 tested, about 15% had one in any assay. A number with no mark means an inactive call. Calls of active or inactive are those of the source. Cut-off read from the data, not from the text of the source: active = growth inhibition above about 70%; inactive = the rest.

Regarding `O=C1c2ccccc2C(C2N=Nc3ccccc32)c2ccccc21` (stereo not given), the growth inhibition in test [1] is 7.1%; in test [2] it was 5.15%; in test [3] it was 15.6%; in test [4] it was 3.8%; in test [5] it was 6.2%.
Regarding `O=C(O)c1cc(Cl)ccc1-c1ccc(Cl)cc1C(=O)Nc1ccc2c(c1)Cc1cc(Cl)cc(Cl)c1-2`, the growth inhibition in test [1] is 96.2% (active); in test [2], 97.5% (active); in test [3] it was 97.8% (active); in test [4], 95.6% (active); in test [5] it was 97.3% (active).
Consider `CCN(CC)Cc1cc(Nc2nc(/C=C/c3ccccc3)nc3ccccc23)ccc1O`, for which the growth inhibition is 4.05% in test [1]; -37.5% in test [2]; -3.25% in test [3]; -6.7% in test [4]; -14.6% in test [5].
As for `CC(C)COC(=O)c1cc(O)[nH]c(=O)c1`, the growth inhibition in test [1] was -19.6%; in test [2], -7.8%; in test [3], 1.75%; in test [4], -15.5%; in test [5], -6.8%.
For `C[n+]1nc2ccccc2c(=Nc2ccccc2[N+](=O)[O-])[n-]1` the same measures were 10.3%, -2.35%, 22.7%, 8.5% and -1.65%.
As to `CC(CCc1nc2ccccc2[nH]1)c1nc2ccccc2[nH]1` (stereo not given), the growth inhibition was -18.6% in test [1]; 2.05% in test [2]; -0.8% in test [3]; 14.8% in test [4]; 17.4% in test [5].
For the compound `c1cnc2cccnc2c1`, the growth inhibition was -16.1% in test [1]; -30.4% in test [2]; -14.7% in test [3]; -8.6% in test [4]; -9.9% in test [5].
Turning to `COC(=O)C=Cc1ccc2nncnc2c1` (mixture of isomers), the growth inhibition in test [1] is 24.1%; in test [2] it was 21.7%; in test [3], 8.15%; in test [4], 36.4%; in test [5], -7.7%.
On to `c1ccc(CCNCc2ccc(CNCCc3ccccc3)cc2)cc1`, for which the growth inhibition was -5.75% in test [1]; -23.9% in test [2]; -12.2% in test [3]; -0.25% in test [4]; 3.45% in test [5].
Turning to `O=c1oc2ccc3ccccc3c2c2c1CCCCC2`, the growth inhibition in test [1] is -13.9%; in test [2], -4.05%; in test [3] it was -14.8%; in test [4], -8.05%; in test [5] it was -26.5%.
For `COc1ccc(C(=O)Nc2c(N)ncnc2N)cc1`, the growth inhibition in test [1] was 16.8%; in test [2], 73.7% (active); in test [3], 35.1%; in test [4], 16.5%; in test [5], 15.1%.
As for `CCN(CC)c1ccccc1-c1ccccc1`, the growth inhibition in test [1] was 34.9%; in test [2] it was 20.1%; in test [3], 1.05%; in test [6], -58.6%; in test [5], 20.1%.
On to `CC1=NN(C(=O)c2ccc(Cl)cc2)C(=O)C1N=Nc1ccc(S(=O)(=O)Nc2ccccn2)cc1` (stereo not given), for which the growth inhibition is -0.85% in test [1]; 16.8% in test [2]; 14.7% in test [3]; -10.6% in test [4]; 30.7% in test [5].
Consider `COc1ccc(CNc2cnc3ccc(N)cc3n2)cc1OC`, for which the growth inhibition in test [1] was -36.9%; in test [2], -55.1%; in test [3], -40.2%; in test [4], -25%; in test [5], -30.9%.
Turning to `O=C(c1ccc(Cl)s1)C(Cl)C(Cl)c1ccc(Cl)s1` (stereo not given), the growth inhibition in test [1] was -20.5%; in test [2] it was -2.4%; in test [3], 1.2%; in test [6], -12.4%; in test [5] it was -3.55%.
In the case of `Cn1c(=O)c2c(nc(N(CCN(N=O)c3nc4c(c(=O)n(C)c(=O)n4C)n3C)N=O)n2C)n(C)c1=O`, the growth inhibition in test [1] is -11%; in test [2], -4.35%; in test [3], -25.7%; in test [4], -8.85%; in test [5], -0.65%.
With `O=C(NCCCl)Nc1[nH]c(=O)ncc1Cl`, the growth inhibition was -12.2% in test [1]; -13.2% in test [2]; -16.5% in test [3]; -12.4% in test [4]; -3.15% in test [5].
As for `CC1=CCC(C(C)(C)OCCCO)CC1` (stereo not given), the growth inhibition was 15.8% in test [1]; 14% in test [2]; -17.6% in test [3]; 4.4% in test [4]; 22% in test [5].
Turning to `CCOC1(c2ccccc2)CCNCC1`, the growth inhibition in test [1] is 21.9%; in test [2], -0.65%; in test [3] it was 29.4%; in test [4] it was 16.3%; in test [5] it was 12.9%.
With `COc1ccc(C2=CN(S(=O)(=O)c3ccc(C)cc3)CCc3ccccc32)cc1`, the growth inhibition in test [1] was -31.4%; in test [2] it was -10.9%; in test [3], -31.8%; in test [4], -6.6%; in test [5] it was -23.7%.
For `CCCCNc1nc(C#N)c(N)s1` the same measures were 3.6%, -3.35%, -12.7%, 11.7% and 8.55%.
Regarding `CCN(CC)CCOC(=O)C(c1ccccc1)C1C=CCCC1` (stereo not given), the growth inhibition is 38.8% in test [1]; 2.6% in test [2]; 19.1% in test [3]; -3.1% in test [4]; 30.4% in test [5].
Taken in the same sequence, the figures for `Cc1ccc(NC(=O)Oc2ccccc2C(=O)OCc2ccccc2)cc1` were 5.3%, 7.1%, 6.25%, 8.25% and 1.25%.
As for `CCCCN1CCNC1=S`, the growth inhibition in test [1] is -0.85%; in test [2], -13.2%; in test [3] it was 4.25%; in test [4] it was -28.4%; in test [5] it was 9.35%.
In the case of `CCC(C)NC(=O)c1cccc2c1-c1ccccc1C2=O` (stereo not given), the growth inhibition in test [1] is -0.05%; in test [2] it was -5.15%; in test [3], 0.35%; in test [4], 25.2%; in test [5], 14.4%.
On to `CC(O)C(N=Cc1ccccc1[O-])C(=O)[O-].CC(O)C(N=Cc1ccccc1[O-])C(=O)[O-].[Co+2]` (stereo not given), for which the growth inhibition in test [1] was -7%; in test [2], -2.05%; in test [3], -16.6%; in test [4], 7.65%; in test [5], -25.9%.
For `O=C(Cn1nnc(N2CCCCC2)n1)N/N=C/c1ccccc1O`, the growth inhibition in test [1] was -29.7%; in test [2], -42%; in test [3] it was -9%; in test [4], -9.05%; in test [5], -29.3%.
With `CN(C)c1nc(=S)c2cn[nH]c2[nH]1`, the growth inhibition was 0.1% in test [1]; 0% in test [2]; -3.7% in test [3]; 6% in test [4]; -1.2% in test [5].
Regarding `COc1ccc(/C=N/N2CN(C(CC(N)=O)C(=O)O)P(Nc3ncccn3)N=C2N)cc1OC` (stereo not given), the growth inhibition was 7.55% in test [1]; -3.9% in test [2]; 0.4% in test [3]; 6.65% in test [4]; 8.35% in test [5].
On to `CON(C)c1nc2ccccc2o1`, for which the growth inhibition is -22.1% in test [1]; -8.45% in test [2]; -9% in test [3]; -2.3% in test [4]; -17.6% in test [5].
For the compound `CCCCCCCCCCCCCCCCCC(=O)N/N=C\c1ccc(O)c(OC)c1`, the growth inhibition is -11.6% in test [1]; -13.6% in test [2]; -9.35% in test [3]; -2.55% in test [4]; 6.5% in test [5].
Taken in the same sequence, the figures for `CCCCNC(=O)/N=C/c1c(O)c2ccccc2oc1=O` were 7.9%, -10.1%, -13.4%, -42.5% and -16.6%.
For `COC1OC(COC(=O)c2ccccc2)C(SC(=O)c2ccccc2)C1OC(=O)c1ccccc1` (stereo not given) the same measures were -21.1%, -1.35%, -32.5%, -1.4% and -12.5%.
On to `O=c1[nH]c(=S)[nH]c2c1CN(CCCN1CCOCC1)CN2`, for which the growth inhibition in test [1] is 10.3%; in test [2], -8.7%; in test [3], -15.8%; in test [4] it was -25.1%; in test [5] it was 5.45%.
Consider `NC(=S)n1nc(-c2ccccc2)c(N=Nc2ccccc2[N+](=O)[O-])c1-c1ccccc1`, for which the growth inhibition in test [1] was 13.2%; in test [2], 2.5%; in test [6] it was -35.6%; in test [4], 3.6%; in test [5], 9.45%.
For the compound `Cc1[nH]c2cc([N+](=O)[O-])ccc2c1C`, the growth inhibition was 0.45% in test [1]; -35.2% in test [2]; -10.1% in test [3]; 1.3% in test [4]; -0.5% in test [5].
Regarding `O=C(O)CSc1nc2ccc(N3C(=O)C4C5C=CC(C5)C4C3=O)cc2s1` (stereo not given), the growth inhibition in test [1] is 29.4%; in test [2], -2.65%; in test [3] it was -2.5%; in test [4], -2.5%; in test [5] it was 6.15%.
Take `CC(=O)OC1CC[C@@]2(C)C(CC[C@]3(C)C2CC=C2[C@@H]4C(C)[C@H](C)CCC4(C)CCC23C)[C@@]1(C)C(=O)O` (stereo not given in full): the growth inhibition in test [1] was 1.05%; in test [2] it was 14.8%; in test [6], 3.25%; in test [4], 48.1%; in test [5], 16.4%.
Turning to `CO[C@@H]1O[C@H](C(=O)c2ccccc2)[C@H]2OC(C)(C)O[C@@H]12`, the growth inhibition in test [1] was -5%; in test [2], -10.7%; in test [6], 8.7%; in test [4], 19.1%; in test [5], 16.3%.
Taken in the same sequence, the figures for `CC1=CC(/C=C(\C)CCCc2ccoc2)C2(OC(=O)C(C)=C2O)[C@H]2C1CC[C@@H]2C` (stereo not given in full) were 49.9%, 58.3%, 66%, 55.5% and 54.9%.
On to `CN(C)CCC(=O)c1cccc(O)c1`, for which the growth inhibition in test [1] is -27.9%; in test [2] it was -19%; in test [3] it was -6.4%; in test [4], -9.45%; in test [5] it was -10.2%.
With `OC(CBr)(c1ccccc1)c1ccccc1`, the growth inhibition in test [1] was 13.5%; in test [2], 23.4%; in test [6], 31.3%; in test [4], 7%; in test [5], 24.1%.
As to `Cc1cc2c(c3c1C(=O)CC3)CCCC2(C)C`, the growth inhibition is 9.3% in test [1]; 3.9% in test [2]; -6.2% in test [6]; 2.15% in test [4]; -1.8% in test [5].
In the case of `O=C1C=C2SCCN2C(=O)C1`, the growth inhibition is -5.9% in test [1]; -33.8% in test [2]; -2.85% in test [6]; -5.85% in test [4]; 14.9% in test [5].
`Nc1ccc2c(c1)Cc1cc(O)ccc1-2`: the growth inhibition in test [1] was 19.1%; in test [2] it was -8.75%; in test [6], 6.3%; in test [4], 9.9%; in test [5], 4.35%.
With `O=C(Cc1ccc2cc3c(cc2c1)OCO3)NCCc1ccc2c(c1)OCO2`, the growth inhibition in test [1] was 30.4%; in test [2], -8.4%; in test [6], -11.2%; in test [4] it was -1.25%; in test [5], 8.8%.
